Laboratory results as given in the supplement of paper PMC3334620.
Over roughly 33,000 sequences, “E-score (-0.5 to 0.5)” has its median near -0.054; the highest 2% begin near 0.35. The sample as a whole holds a higher share of the highest values than the screen did.

Target: T1, Stb5 (UniProt P38699)
T1 sequence: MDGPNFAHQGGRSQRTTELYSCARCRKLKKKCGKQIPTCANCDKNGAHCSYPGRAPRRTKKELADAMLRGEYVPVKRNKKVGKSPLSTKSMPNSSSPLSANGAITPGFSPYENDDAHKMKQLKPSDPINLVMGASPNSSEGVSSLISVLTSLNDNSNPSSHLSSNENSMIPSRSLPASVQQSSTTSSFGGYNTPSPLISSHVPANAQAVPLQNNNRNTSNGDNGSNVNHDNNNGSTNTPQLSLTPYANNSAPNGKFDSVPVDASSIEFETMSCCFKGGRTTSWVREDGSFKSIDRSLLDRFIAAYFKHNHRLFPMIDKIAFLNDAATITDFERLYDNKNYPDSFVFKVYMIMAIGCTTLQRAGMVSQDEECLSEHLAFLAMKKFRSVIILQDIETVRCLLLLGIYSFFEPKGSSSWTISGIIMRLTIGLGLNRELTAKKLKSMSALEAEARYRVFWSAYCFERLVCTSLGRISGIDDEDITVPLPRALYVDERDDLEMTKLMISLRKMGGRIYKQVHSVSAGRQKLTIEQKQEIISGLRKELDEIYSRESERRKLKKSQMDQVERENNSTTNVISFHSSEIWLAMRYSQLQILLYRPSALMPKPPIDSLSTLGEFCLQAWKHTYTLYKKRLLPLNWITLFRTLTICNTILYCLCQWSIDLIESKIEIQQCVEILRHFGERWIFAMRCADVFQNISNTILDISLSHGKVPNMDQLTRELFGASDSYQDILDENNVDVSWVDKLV
Assay: PBM E-score (8-mer binding enrichment) (E-score (-0.5 to 0.5)); higher = stronger / more preferred TF binding
Conditions: protein concentration: 200 nM; construct: GST-full length
Experimental: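 Universal 'all 10-mer' protein binding microarrays (Agilent AMADID 015681) probed with GST-tagged S. cerevisiae TFs (full-length or DBD) made by in vitro transcription/translation (PURExpress), about 100-200 nM. Bound TF was detected with fluorescent anti-GST. Each ungapped 8-mer (which stands for itself and its reverse complement) is scored by the PBM enrichment score (E-score), a modified Wilcoxon-Mann-Whitney statistic from -0.5 to +0.5, computed with the Universal PBM Analysis Suite. Scale: above 0.35 generally sequence-specific binding.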

| Sequence | PBM E-score |
| --- | --- |
| CCCCCCGC | 0.068 |
| ACACCGGT | 0.421 |
| GCCGCTAA | 0.296 |
| CCGCTCGA | 0.328 |
| AAAGCGGG | 0.297 |
| ACGTGGGA | -0.265 |
| CACTCTCA | -0.237 |
| CCATTTAA | -0.073 |
| ACCGACAT | 0.322 |
| ATTTGCAC | -0.273 |
| GAGGCTGC | -0.213 |
| CGTAGTAC | 0.0304 |
| CCCGTGAC | 0.155 |
| GGTCGGAA | 0.251 |
| ACTACCGC | 0.329 |
| GGGGCATA | 0.083 |
| ATCTCCGA | 0.394 |
| GCGACTCA | -0.156 |
| CCCGCCGG | 0.39 |
| CGGGGTGA | 0.432 |
| AAAACCCC | 0.355 |
| CAAACCCG | 0.216 |
| AGTACCGG | 0.367 |
| CCAGAAAA | -0.296 |
| CGGCATCC | 0.224 |

| Sequence | PBM E-score |
| --- | --- |
| GACTAGTC | -0.117 |
| AAGGCCGC | 0.441 |
| AAAAACCC | 0.226 |
| CCGAAGCG | 0.225 |
| ACAGCACC | 0.202 |
| CCTCTCCG | -0.171 |
| CGCTAGAG | 0.0369 |
| CTAGCGCC | 0.172 |
| CCCCGACA | 0.412 |
| AATCCCAT | -0.042 |
| CCGCGGTA | 0.399 |
| ACGGCACA | 0.0761 |
| GAGTCTGA | -0.308 |
| AATGTAGT | -0.128 |
| AAGTCCCG | 0.385 |
| CGGCGGCC | 0.242 |
| CCCCGGGA | 0.268 |
| AGGGGCGC | -0.0545 |
| AATCGGAC | 0.362 |
| GGCATTCA | 0.0519 |
| GGTGCCGA | 0.292 |
| CACCGCGC | 0.401 |
| CGGGTATA | 0.403 |
| CGCATAAA | -0.127 |
| CGGCTCTC | -0.0773 |

| Sequence | PBM E-score |
| --- | --- |
| CTACCGCC | 0.305 |
| AATGCCAT | -0.0216 |
| CAGCGCAA | -0.0211 |
| TACCGACA | 0.356 |
| GCGCGGAC | 0.292 |
| CTCGGATA | 0.0597 |
| ACCCCGAG | 0.351 |
| CCAATATA | -0.07 |
| ACCCCTGA | -0.108 |
| ACGGCACC | 0.175 |
| ATCGCAAC | -0.0557 |
| CGGTATTC | 0.275 |
| CTCGGTGC | 0.148 |
| GCCGGAAA | 0.187 |
| CGGATGTA | 0.381 |
| GGCCGGCA | 0.289 |
| AGGAATAT | -0.0199 |
| ATCACCTC | 0.0381 |
| ATGGTTCG | -0.0398 |
| ACTCCGAT | 0.344 |
| GAACCCGA | 0.0501 |
| ATGCCCAA | -0.116 |
| ACGTCGTC | -0.0716 |
| CGGCGGTA | 0.451 |
| CAATGGCC | 0.0847 |

| Sequence | PBM E-score |
| --- | --- |
| AGGTGTGA | 0.00067 |
| GTCGGTCA | 0.259 |
| AATACCGC | 0.454 |
| ACCACCGT | 0.354 |
| AATCCTAG | -0.0194 |
| ACTTGCAA | -0.00221 |
| CCCGCTAA | 0.261 |
| TCGCTCCA | -0.126 |
| ATAACACC | 0.461 |
| AAACTCCC | 0.104 |
| GTCCCTGA | -0.284 |
| CCCCCGCG | 0.325 |
| TGCGGTAA | 0.278 |
| ACGGGAAG | -0.0191 |
| AGCCGCCT | 0.0174 |
| CGGTAGTA | 0.385 |
| CCAGGCCA | -0.312 |
| AATATCCG | 0.39 |
| ACAGTAAT | -0.154 |
| AGCATCGC | 0.0104 |
| AAGTGCGC | 0.243 |
| TCAATCCA | -0.0437 |
| GCCCTACC | -0.0725 |
| ACCGGCGA | 0.281 |
| CGGGATTA | 0.471 |

| Sequence | PBM E-score |
| --- | --- |
| AGCTGTTC | -0.207 |
| ACCGCTAC | 0.395 |
| CATATCCG | 0.15 |
| AGCTATTA | -0.041 |
| ACCGCCAC | 0.316 |
| CGCCGCCG | 0.369 |
| GCCCCCGC | 0.256 |
| CTCCGTCA | 0.297 |
| TAAAACTA | -0.0104 |
| TACCCCAA | -0.157 |
| TGCCGACA | 0.298 |
| ATAAGCCA | -0.107 |
| ATCACCTG | 0.0314 |
| ACGGAGAA | 0.188 |
| ATACCTAG | -0.233 |
| ACGGACCT | 0.426 |
| GGGACCCA | -0.0663 |
| ATATACCG | 0.34 |
| ACCGCCGA | 0.405 |
| ACATAGAA | -0.0458 |
| CAACACCG | 0.408 |
| GAGTAGCC | -0.178 |
| GAAGCGGA | 0.282 |
| AAGTAGCG | 0.0894 |
| AAGACCAT | -0.18 |

| Sequence | PBM E-score |
| --- | --- |
| ACGATCCT | -0.231 |
| ACCCCGTG | 0.367 |
| ACCCCGCG | 0.367 |
| ACGCCGCC | 0.41 |
| GATCGGAC | 0.415 |
| CCGGTGTC | 0.408 |
| CAAAAGAG | -0.072 |
| AACCCGAT | 0.222 |
| AGCTCGAA | -0.0836 |
| AGACACCA | -0.13 |
| AAGCCCTT | -0.131 |
| GACCGTCC | 0.21 |
| CCCTGCAG | -0.0201 |
| AGCCGCTA | 0.173 |
| CTCGGACA | 0.233 |
| ACCGATAG | 0.167 |
| AAGTCCCT | -0.209 |
| CGCCCGCC | 0.258 |
| CGGCTCTA | 0.391 |
| GCTGCTAA | 0.122 |
| AGCTACAC | -0.174 |
| TACAGATA | 0.048 |
| AGTCTTAC | -0.185 |
| CAGCGGAA | 0.164 |
| GGGTCCCA | -0.0448 |

| Sequence | PBM E-score |
| --- | --- |
| ACCGTGGC | 0.0612 |
| AAAATGTT | -0.267 |
| ATATTCCC | 0.372 |
| GGGCCGAC | 0.355 |
| ACCCGATC | 0.19 |
| TAGTCGGA | 0.355 |
| AAAACACG | -0.0278 |
| CACCGCCG | 0.405 |
| CACTGTCA | -0.352 |
| CAGGTCCG | 0.237 |
| CGCGTCTC | 0.0131 |
| CCGACGCC | 0.315 |
| ACCCCGGC | 0.343 |
| TGGAATAA | -0.14 |
| AATGCCCT | -0.168 |
| ATTATCCG | 0.359 |
| ACCGCCTG | 0.25 |
| AGGTGCGC | 0.0592 |
| ATTCAAAG | -0.12 |
| ATAGCCGC | 0.312 |
| AACGGAGT | 0.378 |
| TACCGCTA | 0.306 |
